Test results taken from PubChem BioAssay AID1259343 (VanderVen Lab, College of Veterinary Medicine, Cornell …, 2017).
About 2,900 (47%) of roughly 6,200 compounds were called active. Rule as the data show it: active = inhibition above about 50%; inactive = the rest. The set was probably picked from earlier hits. The list shows a part of the results.

Test: Mycobacterium tuberculosis growth inhibition, primary screen (AID 1259343)
Settings: inhibition: at 10 µM, hits give high values; outcome: 10 uM

Compound	inhibition
O=[N+]([O-])c1cnc(Nc2ccccc2Cl)c([N+](=O)[O-])c1	-16.6% (inactive)
C=C(C)Cn1c(SCCCC)nc2c1c(=O)[nH]c(=O)n2C	-35.9% (inactive)
O=C(NCCO)c1ccc(OCc2ccc(Cl)s2)cc1	-5.18% (inactive)
Nc1c(C(=O)CCC(=O)O)oc2ccc(Cl)cc12	20.1% (inactive)
N#Cc1ccc(Nc2ccc(OC3CCCC3)cc2)nc1	93.4% (active)
O=C(CCl)N1CCC(Cc2ccccc2)CC1	-0.35% (inactive)
CC1CC1C(=O)Nc1ccc(-n2nccc2C(F)(F)F)cc1 (stereo not drawn)	40% (inactive)
O=C1CCCCC1Sc1nnnn1-c1ccc(O)cc1 (stereo not drawn)	41% (inactive)
CCC(=O)Nc1sc2c(c1-c1nc3ccccc3s1)CCN(C(C)C)C2	100% (active)
CCc1c(C)nc(-n2nc(C)cc2NC(=O)c2ccc(F)c(F)c2)[nH]c1=O	99.7% (active)
O=C(NC(C1CC1)C1CC1)C1CC(c2ccc(Cl)s2)=NO1 (stereo not drawn)	-31.9% (inactive)
Cc1nn(-c2ccccc2)c2[nH]cc(C(=O)Nc3ccccc3)c(=O)c12	53.1% (active)
N#Cc1cccc(NN=C2CCN(c3ccc(F)cc3)CC2)c1	95.8% (active)
Brc1ccccc1-c1nnc(SCc2nnc(-c3ccco3)o2)o1	-32.1% (inactive)
COc1cccc(C(=O)Nc2nc(-c3ccccc3)cs2)c1	71.2% (active)
CCOC(=O)C1(CCOc2ccccc2)CCN(Cc2cc3ccccc3[nH]2)CC1	inactive
CCCCCn1c(=O)c2c(nc3n2CCN3Cc2ccco2)n(C)c1=O	61% (active)
O=c1[nH]c2ccc(-c3csc(-c4ccc(F)cc4)n3)cc2o1	39.4% (inactive)
Cc1ccc(NC(=O)NCCc2csc(C(C)C)n2)c(Cl)c1	25.8% (inactive)
Cc1ccc2sc(NNC(=O)c3cc(=O)c4ccccc4o3)nc2c1C	72.2% (active)
Cc1ccc(C(=O)NC(C)C23CC4CC(CC(C4)C2)C3)s1 (stereo not drawn)	93.3% (active)
CC(C)n1nccc1-c1nnc(NC(=O)c2ccccc2)o1	100% (active)
CC(=NNC(=O)c1ccoc1C)c1ccc2c(c1)Nc1ccccc1S2	75.1% (active)
COc1ccccc1NC(=S)N=C1CCN(c2ccccc2)N1	19.3% (inactive)
Cc1ccc(-n2cc(-c3ccccc3)c3c(NCCCO)ncnc32)cc1	24.3% (inactive)
Cc1ccc(Cc2nc(N3CCNCC3)c3c(C)nn(-c4ccccc4)c3n2)cc1	92.7% (active)
O=[N+]([O-])c1cc(S(=O)(=O)Oc2cccc(Cl)c2Cl)ccc1Cl	-21.3% (inactive)

Compound	inhibition
FC(F)(F)c1cccc(Cc2noc(CN3CCC(OCc4ccccn4)CC3)n2)c1	32% (inactive)
O=S(=O)(NC1CCCc2ccccc21)c1ccc(Br)cc1 (stereo not drawn)	10.2% (inactive)
Fc1ccc(Nc2nc3cc(Cl)ccc3o2)cc1Cl	-2.2% (inactive)
N#Cc1cccc(NC(=O)c2cc(Cl)c3c(c2)OCCCO3)c1	56.4% (active)
O=c1cc(O)c2ccccc2o1	-50.4% (inactive)
COc1cc2c(cc1O)C(SC)=NC(C)(C)C2	55.5% (active)
Cc1cccc(OCCNC(=O)c2c(NC(=O)C3CC3)sc(C)c2C)c1	20.2% (inactive)
c1ccc(Cn2cc(CN3CCN(c4ncccn4)CC3)c(-c3cc4ccccc4o3)n2)cc1	inactive
Cc1ccc(NC(=O)c2cc3c(C(F)(F)F)cc(=O)[nH]c3o2)c(Cl)c1	101% (active)
Cc1ccc(NC(=O)N(C)Cc2ccc(O)cc2)cc1F	59.5% (active)
COc1ccc(S(=O)(=O)N2CC3(C)CC2CC(C)(C)C3)cc1 (stereo not drawn)	24.4% (inactive)
CC(C)CC(=O)NC(=S)NCc1ccccc1	52.5% (active)
Cc1nc(-n2nc(C3CC3)cc2NC(=O)c2ccccc2Cl)[nH]c(=O)c1C	80.4% (active)
CC(C)c1ccc2c(c1O)CC[C@H]1C3=C(CC[C@]21C)C(=O)OC3	45% (inactive)
Cc1cc(=O)[nH]c(-n2nc(C)cc2NC(=O)c2ccccc2)n1	101% (active)
O=C(Nc1nc(-c2ccco2)c(-c2ccco2)s1)c1cnccn1	-27.4% (inactive)
O=C1NC(=O)N(C2CCCCC2)C(=O)C1=CC=Cc1ccco1	19.5% (inactive)
CN(C)Cc1ccc2ccc3cccc4ccc1c2c34	90.5% (active)
COc1ccc(CNC(=O)c2ccc(Br)cn2)cc1	14.4% (inactive)
CC(C)Cc1nc(CN(C)Cc2ccc3c(c2)CCO3)no1	21.8% (inactive)
CCn1cnc2cc(-c3ccc(Cl)cc3)sc2c1=O	29.3% (inactive)
O=C(NCCc1cccc(Cl)c1)N1CCc2ccccc2C1	83.4% (active)
Cc1cc(C)cc(Nc2nc(-c3ccc(F)cc3)cs2)c1	51.7% (active)
CCOC(=O)CC(=O)CSc1nc(-c2cccc(C)c2)ns1	82.2% (active)
Brc1ccccc1-c1nnc(CSc2nnnn2C2CC2)o1	28.9% (inactive)
COc1cc(CNCCO)cc(Cl)c1OCc1ccc(Cl)cc1Cl	83% (active)
